Screening results as filed in PubChem.
Only some compounds are listed: those with a hit (about 4% of all), similar ones and a draw of the others.
D1 agonist – Allosteric Agonists of the Human D1 Dopamine Receptor: qHTS; D(1A) dopamine receptor (Homo sapiens), P21728; HEK293 T-REx D1 cells, calcium flux, agonist mode; activation, % at 2 µM; 360,000 compounds, 1% hits; AID 504660, 2011
Target sequence (P21728 whole entry, looked up): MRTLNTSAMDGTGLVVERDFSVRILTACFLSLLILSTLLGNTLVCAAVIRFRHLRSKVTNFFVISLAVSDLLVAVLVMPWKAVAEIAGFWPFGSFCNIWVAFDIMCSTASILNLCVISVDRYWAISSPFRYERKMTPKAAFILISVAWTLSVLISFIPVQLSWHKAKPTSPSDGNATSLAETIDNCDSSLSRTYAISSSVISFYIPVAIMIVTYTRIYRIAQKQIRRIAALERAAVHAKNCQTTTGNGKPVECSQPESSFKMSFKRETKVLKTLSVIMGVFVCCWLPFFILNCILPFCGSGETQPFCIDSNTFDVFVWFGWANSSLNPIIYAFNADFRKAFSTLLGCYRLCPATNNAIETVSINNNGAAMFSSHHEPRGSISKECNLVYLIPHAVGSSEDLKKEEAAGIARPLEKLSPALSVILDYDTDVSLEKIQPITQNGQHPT
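Agonism was scored from calcium flux recorded over 180 s (1 read/s) after pintool compound addition, following a 10-cycle baseline. Cells were inducible force-coupled HEK293 TREx D1, plated overnight at 30 C and loaded with no-wash calcium dye.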
D1 PAM – Potentiators of Human D1 Dopamine Receptor: qHTS. D(1A) dopamine receptor (Homo sapiens), P21728. HEK293 TREx D1 cells, calcium flux, dopamine EC20 potentiation. potentiation, % at 10 µM. 360,000 compounds, 0.036% hits. AID 504651, 2011; in the data active = potentiation above about 30%
D1 antag – Antagonist of Human D 1 Dopamine Receptor: qHTS; D(1A) dopamine receptor (Homo sapiens), P21728; HEK293 TREx D1 cells, calcium flux, dopamine EC80; active compounds read low; activity change, negative = inhibition, % at 10 µM; 360,000 compounds, 3.2% hits; AID 504652, 2011; in the data active = activity change below about -30%
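HEK293 T-REx cells expressing inducible, force-coupled D1 receptor; no-wash Ca dye, 30–90 min RT. Cmpd → 180 s read at 1 Hz → EC80 DA → 180 s read.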
TRHR agonist – qHTS for Small Molecule Agonists and Allosteric Enhancers of Human TRH Receptor: Primary Screen for Agonists; AID 493084, 2011; activation, % at 2 µM; 360,000 compounds, 0.18% hits; Thyrotropin-releasing hormone receptor (Homo sapiens), P34981; TRHR cells, calcium flux fluo-8, FDSS agonist mode
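Read-out: compound-evoked intracellular calcium rise in TRHR cells, fluo-8 dye, kinetic FDSS fluorescence at 1 s/cycle following a 10-cycle baseline. Cells cultured overnight before dye loading (30 min–1.5 h, RT).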
Glioma ERSR ind – qHTS for Inducers of the Endoplasmic Reticulum Stress Response (ERSR) in Human Glioma: qHTS; U87-MG GRP78 promoter luciferase reporter, 16 h; Potency, µM, actives largely listed as activators; 420,000 compounds, 0.02% hits; AID 602332, 2012; active = well fitted activation curve with a large enough effect; inconclusive = small, poorly fitted or top-dose-only effect; inactive = no such curve, though single readings can be large or run the other way; also: series mostly up to about 76 µM; nearly all actives have a fitted effect of over 35% in size
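ERSR induction read as luciferase luminescence (Bright-Glo, 10 min at room temperature) in stably transfected human U87-MG glioma cells exposed to compounds for 16 h, using GRP78 as sensor.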
TRHR PAM – qHTS for Small Molecule Agonists and Allosteric Enhancers of Human TRH Receptor: Primary Screen for Enhancers. TRHR cells, fluo-8 calcium fluorescence, EC20 TRH enhancement. Thyrotropin-releasing hormone receptor (Homo sapiens), P34981. 360,000 compounds, 0.66% hits. enhancement, % at 2 µM. AID 493056, 2011; in the data active = enhancement above about 30%
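Enhancer read-out: after compound pinning and an initial kinetic agonist-mode read, an EC20 of TRH (10 nM final) was injected and fluo-8 calcium signal (Ex 480/Em 530) followed at 1 s/cycle for 100 cycles in TRHR-expressing cells.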
Large screens that a line does not name were inactive. Rule as the data show it, unless noted: active = activation above about 30%; inactive = the rest.

CCCCN(CC)CCCNC(=O)c1ccc2c(c1)N(Cc1ccc(C)cc1)C(=O)c1ccccc1S2	D1 agonist 51, D1 antag -33
COc1cc(N/N=C(\C)c2ccc(O)c(C)c2)nc(-c2ccccc2)n1	TRHR PAM 34
Nc1ncnc2c1ncn2[C@@H]1O[C@H](C(=O)NCc2ccc3c(c2)OCO3)[C@@H](O)[C@H]1O	none (no result: D1 agonist, D1 PAM, D1 antag, TRHR agonist, TRHR PAM)
COc1ccc(/C(C)=N/NC(=O)c2cc(C)[nH]n2)c(OC)c1	none
COc1ccc(Br)cc1/C=c1\sc2nc(-c3ccco3)nn2c1=O	none
O=C(Nc1cccc(C(=O)O)c1)/C(=C\c1ccccc1)NC(=O)c1ccccc1Cl	none
COc1ccc(-n2c(SCC(=O)N3CCCc4ccccc43)nc3c([nH]c4ccccc43)c2=O)cc1	none
CCCCNS(=O)(=O)c1ccc(N2CCCCS2(=O)=O)cc1	none
O=C(CS(=O)CC(=O)N(CC(=O)NC1CCCC1)c1ccccc1F)Nc1ccc(F)cc1 (configuration not stated)	D1 antag -35
COc1ccccc1/C=c1\sc2nc(-c3ccccc3OC)nn2c1=O	D1 antag -36.0
COc1cc(OC)c(NC(=O)CCNC(=O)Cn2cnc3ccccc3c2=O)cc1Cl	none
O=C1C=C(c2ccc3c(c2)oc2ccccc23)C[C@@H](c2ccc3c(c2)OCO3)C1	D1 antag -32.9
O=C(NCc1ccccn1)c1cc(-c2ccncc2)nc2ccccc12	none
COC(=O)Cc1c(O)ccn(CCc2c[nH]c3ccc(OC)cc23)c1=O	none
Cc1ccn2c(CNCCn3nc(C)cc3C)c(C(=O)N3CCCCCC3)nc2c1	none
CCOC(=O)CC1C(=O)NCCN1C(=O)c1cccc(C(F)(F)F)c1 (configuration not stated)	none
Cc1cc(C)n(-c2nnc(Nc3ccc(C)c(Cl)c3)c3ccccc23)n1	D1 antag -39.9
COCCNC(=O)c1cn(C)c2ccc(S(=O)(=O)N3CCCC3)cc2c1=O	D1 antag -31
CC(C)(C)c1ccc(OCC(O)CNC(=O)c2ccccc2C(=O)O)cc1 (configuration not stated)	none (no result: D1 agonist, D1 PAM, D1 antag, TRHR agonist, TRHR PAM)
Cn1c(=O)c2cc(S(=O)(=O)NC(Cc3ccccc3)C(=O)NCC3CCCO3)ccc2n(C)c1=O (configuration not stated)	D1 antag -39.3
Cc1cccc(NC(=O)c2oc3c(c2C)-c2[nH]ncc2CC3)c1C	none
Cc1ccc(NS(=O)(=O)c2cc(C(=O)NCc3ccccn3)ccc2Cl)cc1C	D1 antag -31
CCS(=O)(=O)Nc1cccc(C2=NN(C(C)=O)C(c3cccs3)C2)c1 (configuration not stated)	D1 antag -47
COC(=O)c1cccc(NC(=O)CN(c2ccc3c(c2)OCO3)S(C)(=O)=O)c1C	none
C/C(=N\Nc1cc(-c2ccccc2)nc(-c2ccccc2)n1)c1ccc(O)c(C)c1	none
COc1ccc(CCNC(=O)CCS(=O)(=O)c2cc3c(cc2Cl)NC(=O)CO3)cc1OC	none
Fc1ccc(N2CCN(C3=Nc4cccc5cccc3c45)CC2)cc1	D1 antag -43.8
O=C(CCc1nc2ccccc2c(=O)[nH]1)OCc1ccc(-c2ccccc2)cc1	D1 antag -39
COc1ccccc1C(=O)N1N=C(c2ccc(NS(C)(=O)=O)cc2)CC1c1cccs1 (configuration not stated)	TRHR PAM 34
COC(=O)C1=C(C)Nc2ncnn2C1c1ccc(OC(=O)c2ccccc2)cc1 (configuration not stated)	none
O=C(c1ccc(S(=O)(=O)c2ccccc2Cl)c([N+](=O)[O-])c1)N1CCN(Cc2ccccc2)CC1	none
COc1ccc(N2CC(C)Cn3c2nc2c3c(=O)[nH]c(=O)n2C)cc1 (configuration not stated)	none
CC1CCC(N2CC(=O)N(C3CCCC3)C(c3ccc(Cl)cc3)C2=O)CC1 (configuration not stated)	TRHR PAM 31
COc1cc(NC(=O)NCc2ccco2)ccc1-c1ccc(NC(=O)NCc2ccco2)cc1OC	none (no result: D1 agonist, D1 PAM, D1 antag, TRHR agonist, TRHR PAM)
COc1ccc(-c2nnc(SCc3ccccc3)n2N)cc1	D1 agonist 62.7, Glioma ERSR ind inconclusive
O=C(Cn1cnc2ccccc21)OCC(=O)N1CCCc2ccccc21	D1 antag -61
COc1ccc(NC(=O)CN(C)C(=O)c2cccc3ccccc23)cc1	none
COc1ccc(S(=O)(=O)N(CC(=O)NCCSCc2ccccc2)c2ccc(C)cc2)cc1	D1 agonist 32
Cc1ccc(OC(C)C(=O)Nc2ccc(S(=O)(=O)N3CCOCC3)cc2)cc1 (configuration not stated)	D1 agonist 39
COc1ccc(-c2noc(CCC(=O)NCCCN3CCN(c4ccccc4F)CC3)n2)cc1	D1 agonist 31.5, D1 antag -56.4
Cc1ccc(NC(=S)Nc2ccc(Br)cc2)cc1	D1 antag -33
COCCCn1c(=O)/c(=C\c2ccc(OC(F)F)c(OC)c2)s/c1=C(/C#N)C(N)=O	D1 antag -44
Cc1c(C(=O)OCC(=O)N2c3ccccc3CC2C)oc2ccccc12 (configuration not stated)	D1 antag -65.2
CCCCOc1ccc(C(=O)NCC2(c3ccccc3)CCOCC2)cc1	D1 antag -40
Fc1cccc(Nc2cc(-n3cccn3)ncn2)c1	D1 antag -45
COC(=O)c1cc2occc2n1Cc1cccc(C)c1	none
O=C(/C=C/c1ccccc1)NC(NC(=S)Nc1cc(Cl)ccc1Cl)C(Cl)(Cl)Cl (configuration not stated)	D1 antag -37
O=C(CNC(=O)C(c1ccccc1)c1ccccc1)N/N=C\c1cccc(O)c1	D1 agonist 52
Cc1ccc(C(=O)NCC(=O)N2CCC(Cc3ccccc3)CC2)cc1	D1 antag -35.8
CCCCn1c(N)c(N(Cc2ccccc2OC)C(=O)c2c(CC)noc2C)c(=O)[nH]c1=O	D1 antag -44
COc1ccccc1C(=O)Oc1ccc(C(c2c(C)[nH][nH]c2=O)c2c(C)[nH][nH]c2=O)cc1	none
CCN1CCn2c1nc(N1CCCCC1)nc2=O	none
CCOC(=O)c1ccc(NC(=O)CSc2ccc(-c3sc(C)nc3C)nn2)cc1	D1 antag -41.6
CC1CC(CN)CC(CO)C1 (configuration not stated)	none
COc1ccc(CNC(=O)c2cc(=O)c3cc(C)ccc3o2)cc1	D1 antag -36
Cc1ccc(C2=NN(C(=O)CCCC(=O)O)C(c3ccco3)C2)cc1 (configuration not stated)	D1 agonist 74.4
O=C(COc1ccc(Br)cc1)N1CCN(c2ccccc2)CC1	none
